According to the supplement of paper PMC11417369:
± gives the standard deviation of the averaged measurements. In all, about 25,000 sequences were measured (“ln(normalized median fluorescence intensity)”: median about 8.9, highest 2% from about 10 on). Many of the other results were omitted from the sample, so the highest values are more common in it than they were.

system: PfAP2-LT AP2 domain (GST-tagged); assay: gcPBM binding intensity (ln(normalized median fluorescence intensity)); higher = stronger DNA binding
Procedure, shortened: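 Binding of GST-tagged P. falciparum DNA-binding domains, expressed in E. coli and used at about 25 μg on average, was carried out for 1 h in 1× PBS containing 1% milk, 0.2 mg/ml BSA, 0.5% salmon testes DNA and 0.03% Triton X-100. The target was an Agilent 4 × 180k array of primer-extended double-stranded 36-bp intergenic genomic probes plus negative controls, read with Alexa488 anti-GST antibody at 488 nm. Binding intensity is the highest Masliner-normalised natural-log median intensity across replicate spots of either probe orientation.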

Sequence | gcPBM binding intensity (ln)
AAATGTACAGGACGCACACACATATATATATATATA [CACACA_site3674] | 10.11 ± 0.05
ATAAATAAAAACACAAAACAAAACAAAACAAAACAA [CACACA_negctrl_site1257] | 8.82 ± 0.4
AAAAAAAAAAAAAAAAAAAAAAAAACAATGAATTTA [GTGCAC_negctrl_site698] | 8.82 ± 0.19
AAATATAAAAATAGCACACATATATACCTATATATA [CACACA_site4204] | 8.99 ± 0.38
AGTATATAAAATACTGTATCGATGGGGGAGGGCGCA [CACACA_negctrl_site1612] | 10 ± 0.44
TCTATACCTATTCTTACACACATATGTATTTATATA [CACACA_site4475] | 9.28 ± 0.46
TCTTTTTTTTTTTATTGTACAAGAAAAGGAAAAAAT [XGTACX_site3717] | 8.05 ± 0.31
GTTCATAAATTAAACACACACACACGGCTGGATACC [CACACA_site7545] | 9.79 ± 0.26
AAGTAAAATAAGTATACACACATAAATATGTAAATA [CACACA_site6467] | 9.29 ± 0.4
ATAATATATTTATGTTGTACAAGGAAAATTTTGAAA [XGTACX_site3472] | 8.76 ± 0.42
ATATATATATATGTCTGTACATAAAAAATAATAAAT [XGTACX_site3122] | 8.975 ± 0.064
GGCATATATATATGCACACATACATATATACATGTG [CACACA_site3859] | 9.7 ± 0.3
TCAAACGGTTAAATATGTACATATATATATATATAT [XGTACX_site2339] | 9.695 ± 0.0071
AAAAAAAAAAAACACACACACACACTAGTACATACA [CACACA_site4551] | 10.2 ± 0.3
TATACGCAGAAACACACACACATACACCCACATACA [CACACA_site1723] | 10 ± 0.26
TAAAAGTAAAGACATGCATGCATTGGTATCTTTTAC [TGCATGCA_site665] | 8.95 ± 0.35
TAAAATGAATAAAATTGTACTTAATAATATTTTAAA [XGTACX_site5532] | 8.23 ± 0.57
AATAAATATAAATAAATAAATATATATATATATTTG [CACACA_negctrl_site1486] | 8.56 ± 0.4
AAAAAAAAAAAAAACACACACACACCCATACACATA [CACACA_site2860] | 10.19 ± 0.078
AATACACGCAAACACACACACACACCCACATATATA [CACACA_site638] | 10.3 ± 0.14
AAAACAAACGGACACACACACATATATATATATATA [CACACA_site5924] | 10.2 ± 0.44
AAGAACAGAACGTACACACACATATATATATATATA [CACACA_site3457] | 10.2 ± 0.28
TATTAATTTATATCAACACACAAAATCAATATACTT [CACACA_site1757] | 8.7 ± 0.42

Sequence | gcPBM binding intensity (ln)
AATAGAATAATCCTTACACACACACCCACACGAATA [CACACA_site8053] | 9.87 ± 0.16
CACTAAAATAGACACACACACACACGGATATAAATA [CACACA_site7873] | 10.3 ± 0.29
AACATACATAAACACACACACACACCCACAGAGACA [CACACA_site4430] | 10.29 ± 0.035
TATTTTTATTTTACATTATTTGTTTATAATTCTTAA [CACACA_negctrl_site1358] | 8.53 ± 0.57
TTTGTAAAACTATATTGTACTTTTATATATCTACAA [XGTACX_site5507] | 8.56 ± 0.47
ATTTATATATTGCCCACACACATGTGATTATTTATA [CACACA_site1714] | 9.28 ± 0.46
CCTTTCACATATAATACATGCATTATTATATATGAA [TGCATGCA_site287] | 8.7 ± 0.23
AAATTCCACCAACACACACACATATAAATAAATAAA [CACACA_site1233] | 9.86 ± 0.42
TGCATATACTCAAGCACACATATATATATATATATA [CACACA_site4733] | 9.76 ± 0.13
AGTATACATATATATACACACACACCGATATATATA [CACACA_site8357] | 9.74 ± 0.23
AACACATACAAACACACACACAAAAAAAAAAAAAAA [CACACA_site393] | 9.65 ± 0.49
AGTATACACAGACACACACACACATATATATATATA [CACACA_site8510] | 10.3 ± 0.42
ATTATATATATGTGCACACAAAAGATATATATATAT [CACACA_site5205] | 9.95 ± 0.26
TCATAGTATGGACACACACACACACCCATATATATA [CACACA_site5033] | 10 ± 0.25
AATATAAAAAAAAAAAAAAAAAAAAAAAAAAAGACA [CACACA_negctrl_site983] | 8.66 ± 0.5
TAATTATGCAGACACACACACACACCCAACTAAAAA [CACACA_site2569] | 9.96 ± 0.23
ATTTTTTTTTTTTTTTTGGGGGGGTATACTTTTAAA [CACACA_negctrl_site1020] | 10.6 ± 0.2
GTATAATATGAACACACACACACACGCAAAAAAAAA [CACACA_site7036] | 10.19 ± 0.064
ATAAAACCAACATAGAGTACAGATCGACTATGTTTC [XGTACX_site4329] | 9.05 ± 0.47
TAAATACTAATATGTACACACATATAGATATAGATT [CACACA_site7247] | 8.96 ± 0.38
GGTATACACAAGTATACACACATATATATATATATA [CACACA_site9063] | 10.16 ± 0.099
TATACACGCGGACACACACACACACGCAAAAAAAAA [CACACA_site6377] | 10 ± 0.23
CACAAACAAAAACACACACACACACCGACAAAAATG [CACACA_site5362] | 10.24 ± 0.092

Sequence | gcPBM binding intensity (ln)
AACACGCGCAGACACACACACACACGCACATATATA [CACACA_site7104] | 10.3 ± 0.28
AGCACAGACGGACACACACACATATATATATATATA [CACACA_site4341] | 10.37 ± 0.085
AATTAGCTCAAAGGTTGTACAAATATATTTTAATGG [XGTACX_site2352] | 8.66 ± 0.48
ATCAAAAACATACCTACACACACAATATGTATATAT [CACACA_site9171] | 9.51 ± 0.28
ACCATATAAATAAACACACACACACGGATATAAATA [CACACA_site7157] | 10.1 ± 0.2
AAAAAAAAAAGACACACACACACACGCATATACATA [CACACA_site7289] | 10.18 ± 0.05
CACCCACTAATAAACACACACATATATATATATATA [CACACA_site389] | 10.3 ± 0.18
AGCACACGCAGACACACACACACACGCACACGCACA [CACACA_site6306] | 10.3 ± 0.23
AAAAAAAAAAAAAACACACACATATATATAATATAT [CACACA_site3172] | 9.37 ± 0.41
TTTATTTCCTTTTTGTGTACATATATATGTAATTCA [XGTACX_site1718] | 8.78 ± 0.53
AGCCTCGGGGTCATATATATATATATATATATATAT [CACACA_negctrl_site512] | 10.35 ± 0.05
AAAAAAACACACACATATATATATATATATATATAT [GTGCAC_negctrl_site498] | 10.2 ± 0.16
AAAAAAAAAAAAAAAAAAAAACACCCAAAAAAATAT [XGTACX_negctrl_site210] | 8.86 ± 0.44
TTTTATTTATCATACACACACAGAAAAAAAAAAAAA [CACACA_site158] | 8.89 ± 0.32
CACACAAAGGAATATACACACATATTTATATTTATA [CACACA_site7841] | 9.21 ± 0.44
TAAAAATATAAAACATGTACATATATGCATATATTT [XGTACX_site8093] | 8.86 ± 0.48
ATTGTTTTGTAATATGAAAAAATTGTGTAATGTGTC [CACACA_negctrl_site1510] | 8.72 ± 0.4
AACATACATAGACACACACACACACGCACACGCACA [CACACA_site6373] | 10.35 ± 0.071
AATAAACATATATACACACACAAAAAAAAAAACATA [CACACA_site424] | 9.59 ± 0.5
ATATATATATATAACACACGCAAAAAAATTAAATAA [CACACA_site1400] | 9.16 ± 0.38
AAAACAATATACTGTAGTACTGATGATATATATATA [XGTACX_site7798] | 9.01 ± 0.38
TACACGCTAAAATACACACACACACCCACATATATA [CACACA_site4153] | 10.2 ± 0.11
ACATGTAATATAATGTGTACATATACAAAGGTATAT [XGTACX_site4145] | 9.34 ± 0.59

Sequence | gcPBM binding intensity (ln)
TTTTTTCAATAAATAATCGTATATTGAATAATAATA [CACACA_negctrl_site822] | 8.07 ± 0.37
ATTCATACATGCACACGTACATATTTAAATATAAAA [XGTACX_site8388] | 9.04 ± 0.36
TATATTATTTATATTTGTACACAGCGATATGAAATA [XGTACX_site987] | 8.56 ± 0.46
AACTATTACTTTCTTTCACACATTTTTTTTTTTTTT [CACACA_site5355] | 8.94 ± 0.59
GTAAATTATATAACAAATAAAAATGTACATATATAT [CACACA_negctrl_site408] | 8.88 ± 0.46
CATAGATACATACACGCACACACATATATATATATA [CACACA_site13] | 10.2 ± 0.17
TACCTATACAGACACACACACACACGCCCACAAAAA [CACACA_site6375] | 10.2 ± 0.37
AAAAAAAAAAAAAACACACACATACACCCAAAAATG [CACACA_site4223] | 9.66 ± 0.24
GTTCATAAATTAAACACACACACACCCCTGGATACC [CACACA_site3331] | 10.13 ± 0.085
ATTCATATGAAACACACACACACACCCATAAAAAAA [CACACA_site3246] | 10.2 ± 0.2
TACAAATATGGACACACACACATATTTATATTTATA [CACACA_site6420] | 9.73 ± 0.4
AAAAAAAAAAAACACACACACACACTAATACATACA [CACACA_site8135] | 10.1 ± 0.12
AAAAAAAAATTAAAAACACACATATATATATATATA [CACACA_site1580] | 9.73 ± 0.014
ACCTACATAACATACACACGCATATATATAATTTTA [CACACA_site2847] | 9.22 ± 0.33
CTGAAGGAAAAAGAAAGTACTTTTTTTTTTTTGAAG [XGTACX_site5973] | 8.22 ± 0.68
ATTTGGCATAAACACACACACACACCCACCCACATA [CACACA_site8096] | 10.1 ± 0.37
CAAGCACAGAAACACACACACACACCGACACAGACA [CACACA_site4359] | 10.1 ± 0.15
TACACGCAGAAACACACACACACACCCATATATATA [CACACA_site637] | 10.1 ± 0.28
TCTTATCCATATATTACACACTATATATAGAAATTA [CACACA_site291] | 8.66 ± 0.39
CATACACGCGGACACACACACACACGCATATATAAC [CACACA_site6427] | 10.1 ± 0.23
AATGTAGGTTTATTTACACACAAATATAGATATATA [CACACA_site6825] | 8.96 ± 0.4
TAAAATAAAACAAACACACACACACGGACACAAAAA [CACACA_site7754] | 10.4 ± 0.34
CATATATAAAAAAACACACACATATATATATATATA [CACACA_site1195] | 9.82 ± 0.042
